The values below come from PubChem BioAssay (NCATS).

The first experiment in a line: qHTS drug screen for cell cycle checkpoint inhibitors in PARPi-resistant BRCA-mutant ovarian cancer cell lines. (AID 1963452). The settings on record: PEO1/OlaR viability, CellTiter-Glo luminescence, 96 h; measured here: PEO1 parental Z-AUC; stronger effect = lower value. The gist of the method: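 PEO1, PEO4 and PEO1/OlaR ovarian cancer cells, 600 per well, exposed 96 h at 37C to a dilution series. Viability read by CellTiter-Glo luminescence, normalized to DMSO and empty wells; activity summarized as Z-AUC.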
For `CN1CCN(c2cc(C(=O)Nc3ccc4c(c3)-c3c(c(C(N)=O)nn3-c3ccc(F)cc3)CC4)c(Cl)cn2)CC1`, the Z-AUC is 0.439.

Turning to `COc1cc(Nc2ncc(F)c(Nc3ccc4c(n3)N(COP(=O)(O)O)C(=O)C(C)(C)O4)n2)cc(OC)c1OC`, the Z-AUC was 0.402.

With `Cc1ccc(C(=O)Nc2ccc(CN3CCN(C)CC3)c(C(F)(F)F)c2)cc1C#Cc1cnc2cccnn12`, the Z-AUC was -1.43.

`Cc1ccc(-c2ncn(-c3ccc(Nc4nccc(-c5cccc(N6CCOCC6)c5)n4)cc3)n2)cn1`: the Z-AUC is -2.09.

In the case of `COc1ccc(-n2nc(C(N)=O)c3c2C(=O)N(c2ccc(N4CCCCC4=O)cc2)CC3)cc1`, the Z-AUC was 0.968.

On to `O=c1[nH]nc(Sc2ncc([N+](=O)[O-])s2)n1-c1ccc2c(c1)OCCO2`, for which the Z-AUC was found to be 0.187.

Regarding `C[C@@H]1CN(CC(=O)Nc2ccc3c(c2)Cc2cccc(-c4cc(=O)cc(N5CCOCC5)o4)c2S3)C[C@H](C)O1`, the Z-AUC was found to be 0.761.

With `COc1cccc2c(NCc3ccccc3)nc(-n3c(N)nc4ccccc43)nc12`, the Z-AUC stood at 0.136.

Consider `Clc1ccc2ncc(-c3cccc(NC4CNC4)n3)n2c1`, for which the Z-AUC was found to be 0.128.

Consider `Cc1cc(Nc2ncnc3ccc(-c4ccc(CNCCS(C)(=O)=O)o4)cc23)ccc1Oc1ccn2ncnc2c1`, for which the Z-AUC was found to be 0.912.

On to `C=CC(=O)N1CCC[C@@H](n2nc(-c3ccc(Oc4ccccc4)cc3)c3c(N)ncnc32)C1`, for which the Z-AUC was determined as 0.501.

With `c1nc2nc(Nc3ccc(N4CCOCC4)cc3)nc(NC3CCCCC3)c2[nH]1`, the Z-AUC amounted to 0.016.

Regarding `Cc1cc(Nc2cc(N3CCN(C)CC3)nc(Sc3ccc(NC(=O)C4CC4)cc3)n2)n[nH]1`, the Z-AUC is -0.131.

As for `Cc1c(C)n(Cc2ccc(-c3ccccc3C(=O)O)cc2)c2ccc(C(=O)N[C@@H](C)c3ccc([N+](=O)[O-])cc3)cc12`, the Z-AUC is 0.774.

For `CCOC(=O)C1=C(C)NC2=C(C(=O)CC(C)(C)C2)C1c1ccc(-c2ccccc2)cc1` (configuration not stated), the Z-AUC is 0.756.

Regarding `Cc1nc2ccc(CN(C)c3ccc(C(=O)N[C@@H](CCC(=O)O)C(=O)O)s3)cc2c(=O)[nH]1`, the Z-AUC is -1.34.

For the molecule `CNc1nccc(-c2cccnc2Oc2cc(C(=O)Nc3cccc(C(F)(F)F)c3)ccc2C)n1`, the Z-AUC was -0.637.

As for `CC(=O)SC[C@@H](C)C(=O)N1CCC[C@H]1C(=O)N[C@@H](Cc1ccccc1)C(=O)O`, the Z-AUC is -0.242.

For the molecule `Nc1nc(NCCNc2ncc(-n3ccnc3)c(-c3ccc(Cl)cc3Cl)n2)ccc1[N+](=O)[O-]`, the Z-AUC was 0.907.

For `Cc1ccc(CN2CCNCC2)cc1NC(=O)CNc1ccc(F)c(F)c1`, the Z-AUC is -0.179.

On to `COc1cc2c(cc1-c1c(C)noc1C)ncc1[nH]c(=O)n([C@H](C)c3ccccn3)c12`, for which the Z-AUC is -1.04.

For the molecule `C#Cc1cccc(Nc2ncnc3cc(OC)c(OCCCCCCC(=O)NO)cc23)c1`, the Z-AUC is -1.22.

`CC(=O)Nc1nc(C)c(-c2ccc(Cl)c(S(=O)(=O)NCCO)c2)s1`: the Z-AUC is -0.921.

In the case of `COc1cc(C)c(Sc2cnc(NC(=O)c3ccc(CNC(C)C(C)C)cc3)s2)cc1C(=O)N1CCN(C(C)=O)CC1` (configuration not stated), the Z-AUC was -0.662.

Take `CCCCOc1c(C(=O)c2c(F)cc(C)cc2F)cnc2n[nH]cc12`: the Z-AUC was found to be 0.585.

For the molecule `COc1cc2c(Oc3ccc(NC(=O)C4(C(=O)Nc5ccc(F)cc5)CC4)cc3F)ccnc2cc1OCCCN1CCOCC1`, the Z-AUC is -0.246.

In the case of `CC(=O)OCCN1C(=O)c2c(C)nc3ccc(S(=O)(=O)N4CCOCC4)cc3c2C1=O`, the Z-AUC stood at 1.34.

For the molecule `O=C(c1ccc(Nc2nccc(-c3cc4ccccc4s3)n2)cc1)N1CCC(N2CCCC2)CC1`, the Z-AUC is 0.645.

Regarding `O=C(Nc1nc2cccc(-c3ccc(CN4CCS(=O)(=O)CC4)cc3)n2n1)C1CC1`, the Z-AUC turned out to be 0.544.

For `O=C(Nc1cn[nH]c1-c1nc2ccc(CN3CCOCC3)cc2[nH]1)NC1CC1`, the Z-AUC was -1.15.

On to `NC(=O)c1cccc2cn(-c3ccc([C@@H]4CCCNC4)cc3)nc12`, for which the Z-AUC was -0.0942.

Consider `CCN(CC)CCNC(=O)c1ccc2nc(-c3ccccc3)c(-c3ccc(CN4CCC(n5c(=O)[nH]c6ccccc65)CC4)cc3)nc2c1`, for which the Z-AUC is -1.23.

Consider `COc1cc2ncn(-c3cc(OCc4ccccc4C(F)(F)F)c(C(N)=O)s3)c2cc1OC`, for which the Z-AUC was -0.678.

`COc1cc2c(Nc3ccc(NC(=O)c4ccccc4)cc3)ncnc2cc1OCCCN1CCOCC1`: the Z-AUC stood at 0.378.

For the molecule `CCN(CC)CCCCNc1ncc2cc(-c3cc(OC)cc(OC)c3)c(NC(=O)NC(C)(C)C)nc2n1`, the Z-AUC turned out to be 1.07.

Regarding `CN(C)CCCN=c1c2ccccc2n(C)c2[nH]c(=O)n(C)c(=O)c12`, the Z-AUC came to 1.79.

Still in this experiment, the particulars now being: PEO1/OlaR viability, CellTiter-Glo luminescence, 96 h; measured here: PEO4 Z-AUC; stronger effect = lower value.
Consider `CN1CCN(c2cc(C(=O)Nc3ccc4c(c3)-c3c(c(C(N)=O)nn3-c3ccc(F)cc3)CC4)c(Cl)cn2)CC1`, for which the Z-AUC was -0.0103.

`COc1cc(Nc2ncc(F)c(Nc3ccc4c(n3)N(COP(=O)(O)O)C(=O)C(C)(C)O4)n2)cc(OC)c1OC`: the Z-AUC turned out to be 0.538.

Take `Cc1ccc(C(=O)Nc2ccc(CN3CCN(C)CC3)c(C(F)(F)F)c2)cc1C#Cc1cnc2cccnn12`: the Z-AUC was -0.606.

In the case of `Cc1ccc(-c2ncn(-c3ccc(Nc4nccc(-c5cccc(N6CCOCC6)c5)n4)cc3)n2)cn1`, the Z-AUC is -1.65.

Turning to `COc1ccc(-n2nc(C(N)=O)c3c2C(=O)N(c2ccc(N4CCCCC4=O)cc2)CC3)cc1`, the Z-AUC stood at 0.601.

As to `O=c1[nH]nc(Sc2ncc([N+](=O)[O-])s2)n1-c1ccc2c(c1)OCCO2`, the Z-AUC was -0.291.

`C[C@@H]1CN(CC(=O)Nc2ccc3c(c2)Cc2cccc(-c4cc(=O)cc(N5CCOCC5)o4)c2S3)C[C@H](C)O1`: the Z-AUC stood at 0.901.

Consider `COc1cccc2c(NCc3ccccc3)nc(-n3c(N)nc4ccccc43)nc12`, for which the Z-AUC was -0.014.

Turning to `Clc1ccc2ncc(-c3cccc(NC4CNC4)n3)n2c1`, the Z-AUC was -0.613.

With `Cc1cc(Nc2ncnc3ccc(-c4ccc(CNCCS(C)(=O)=O)o4)cc23)ccc1Oc1ccn2ncnc2c1`, the Z-AUC amounted to 0.782.

Regarding `C=CC(=O)N1CCC[C@@H](n2nc(-c3ccc(Oc4ccccc4)cc3)c3c(N)ncnc32)C1`, the Z-AUC was determined as 0.517.

For `c1nc2nc(Nc3ccc(N4CCOCC4)cc3)nc(NC3CCCCC3)c2[nH]1`, the Z-AUC is -0.143.

Take `Cc1cc(Nc2cc(N3CCN(C)CC3)nc(Sc3ccc(NC(=O)C4CC4)cc3)n2)n[nH]1`: the Z-AUC was -0.437.

Turning to `Cc1c(C)n(Cc2ccc(-c3ccccc3C(=O)O)cc2)c2ccc(C(=O)N[C@@H](C)c3ccc([N+](=O)[O-])cc3)cc12`, the Z-AUC came to 0.226.

As to `CCOC(=O)C1=C(C)NC2=C(C(=O)CC(C)(C)C2)C1c1ccc(-c2ccccc2)cc1` (configuration not stated), the Z-AUC is 0.977.

As for `Cc1nc2ccc(CN(C)c3ccc(C(=O)N[C@@H](CCC(=O)O)C(=O)O)s3)cc2c(=O)[nH]1`, the Z-AUC is -0.15.

In the case of `CNc1nccc(-c2cccnc2Oc2cc(C(=O)Nc3cccc(C(F)(F)F)c3)ccc2C)n1`, the Z-AUC is 0.0306.

As to `CC(=O)SC[C@@H](C)C(=O)N1CCC[C@H]1C(=O)N[C@@H](Cc1ccccc1)C(=O)O`, the Z-AUC was -0.303.

As to `Nc1nc(NCCNc2ncc(-n3ccnc3)c(-c3ccc(Cl)cc3Cl)n2)ccc1[N+](=O)[O-]`, the Z-AUC is 0.221.

For the molecule `Cc1ccc(CN2CCNCC2)cc1NC(=O)CNc1ccc(F)c(F)c1`, the Z-AUC was -0.154.

In the case of `COc1cc2c(cc1-c1c(C)noc1C)ncc1[nH]c(=O)n([C@H](C)c3ccccn3)c12`, the Z-AUC was -1.54.

On to `C#Cc1cccc(Nc2ncnc3cc(OC)c(OCCCCCCC(=O)NO)cc23)c1`, for which the Z-AUC is -1.32.

As to `CC(=O)Nc1nc(C)c(-c2ccc(Cl)c(S(=O)(=O)NCCO)c2)s1`, the Z-AUC is -1.08.

`COc1cc(C)c(Sc2cnc(NC(=O)c3ccc(CNC(C)C(C)C)cc3)s2)cc1C(=O)N1CCN(C(C)=O)CC1` (configuration not stated): the Z-AUC is -0.689.

For `CCCCOc1c(C(=O)c2c(F)cc(C)cc2F)cnc2n[nH]cc12`, the Z-AUC is -0.136.

With `COc1cc2c(Oc3ccc(NC(=O)C4(C(=O)Nc5ccc(F)cc5)CC4)cc3F)ccnc2cc1OCCCN1CCOCC1`, the Z-AUC was -0.374.

As to `CC(=O)OCCN1C(=O)c2c(C)nc3ccc(S(=O)(=O)N4CCOCC4)cc3c2C1=O`, the Z-AUC stood at 1.26.

As for `O=C(c1ccc(Nc2nccc(-c3cc4ccccc4s3)n2)cc1)N1CCC(N2CCCC2)CC1`, the Z-AUC amounted to 0.0416.

Consider `O=C(Nc1nc2cccc(-c3ccc(CN4CCS(=O)(=O)CC4)cc3)n2n1)C1CC1`, for which the Z-AUC was determined as 0.638.

As to `O=C(Nc1cn[nH]c1-c1nc2ccc(CN3CCOCC3)cc2[nH]1)NC1CC1`, the Z-AUC was -1.9.

Turning to `NC(=O)c1cccc2cn(-c3ccc([C@@H]4CCCNC4)cc3)nc12`, the Z-AUC amounted to 0.435.

With `CCN(CC)CCNC(=O)c1ccc2nc(-c3ccccc3)c(-c3ccc(CN4CCC(n5c(=O)[nH]c6ccccc65)CC4)cc3)nc2c1`, the Z-AUC was -1.53.

For the molecule `COc1cc2ncn(-c3cc(OCc4ccccc4C(F)(F)F)c(C(N)=O)s3)c2cc1OC`, the Z-AUC is -1.55.

For `COc1cc2c(Nc3ccc(NC(=O)c4ccccc4)cc3)ncnc2cc1OCCCN1CCOCC1`, the Z-AUC is -0.00174.

Take `CCN(CC)CCCCNc1ncc2cc(-c3cc(OC)cc(OC)c3)c(NC(=O)NC(C)(C)C)nc2n1`: the Z-AUC was 0.00955.

As to `CN(C)CCCN=c1c2ccccc2n(C)c2[nH]c(=O)n(C)c(=O)c12`, the Z-AUC amounted to 1.54.
